A selection: hits, their analogues and other compounds. The true share with any hit is near 17%.
TDP1 inh = TDP1 (human) enzyme inhibition; Q9NUW8; recombinant TDP1, AlphaScreen DNA substrate cleavage; Potency, µM (highest dose often 130 µM), usual class: inhibitors; 350,000 tested, 0.28% active; AID 485290; note: nearly all actives have a fitted effect of over 40% in size
Target sequence (Q9NUW8 whole entry, looked up): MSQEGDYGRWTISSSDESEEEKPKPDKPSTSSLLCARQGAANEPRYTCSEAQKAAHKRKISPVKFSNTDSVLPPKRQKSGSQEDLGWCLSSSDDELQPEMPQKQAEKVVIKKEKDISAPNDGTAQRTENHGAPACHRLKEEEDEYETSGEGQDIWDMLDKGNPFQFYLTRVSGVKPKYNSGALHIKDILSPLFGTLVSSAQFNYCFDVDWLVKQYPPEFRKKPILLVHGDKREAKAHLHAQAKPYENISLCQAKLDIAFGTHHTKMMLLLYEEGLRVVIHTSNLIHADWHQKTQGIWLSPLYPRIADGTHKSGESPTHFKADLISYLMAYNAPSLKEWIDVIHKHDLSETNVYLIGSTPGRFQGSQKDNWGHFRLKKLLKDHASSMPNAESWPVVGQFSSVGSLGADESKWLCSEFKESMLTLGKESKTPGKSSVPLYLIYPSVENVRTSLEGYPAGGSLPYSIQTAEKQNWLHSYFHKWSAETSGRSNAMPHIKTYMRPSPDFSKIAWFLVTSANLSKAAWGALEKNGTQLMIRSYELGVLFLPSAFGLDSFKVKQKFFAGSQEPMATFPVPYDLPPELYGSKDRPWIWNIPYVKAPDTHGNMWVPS
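Here, a 5' biotin and 3' phosphotyrosine-FITC DNA oligonucleotide reports Tdp1 activity: intact substrate bridges AlphaScreen beads, while cleavage leaves a 3' phosphate and drops signal. All incubations at room temperature.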
DT40 TDP1 CPT = DT40-hTDP1 cell growth loss with CPT | chicken DT40 Tdp1-/-;hTDP1 cells + 20 nM CPT, ATP luminescence, 48 h | Potency, µM (titrated, usually from 46.2 µM), usual class: inhibitors | 420,000 tested, 12% active; note: nearly all actives have a fitted effect of over 55% in size
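Chicken DT40 Tdp1-/- cells complemented with human TDP1, 400 cells/well, exposed to compounds plus 20 nM camptothecin for at least 48 h at 37 C; viability read as ATP content by CellTiter-Glo luminescence.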
ClpP mod = qHTS Assay for Activators of ClpP; ATP-dependent Clp protease proteolytic subunit (Bacillus subtilis (strain 168)), P80244; purified B. subtilis ClpP, FRET peptide cleavage, 20 min; Potency, µM (highest dose often 57.5 µM); 340,000 tested, 1.9% active; AID 651965, 2013; active = well fitted falling curve with a large enough effect; inconclusive = small, poorly fitted or top-dose-only effect; inactive = no such curve, though single readings can be large or run the other way; note: the source files actives as falling curves though it sought activators and does not explain the sign; nearly all actives have a fitted effect of over 65% in size
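ClpP 10 microg/mL final, pH 8 Tris/KCl buffer with BSA, glycerol, Tween-20; compound pinned in; FRET-FV substrate; RT 20 min; Ex320/Em430; ΔFRET vs ADEP 5.8 microM, DMSO, no enzyme.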
DT40 TDP1 no CPT = qHTS for Inhibitors of human tyrosyl-DNA phosphodiesterase 1 (TDP1): qHTS in cells in absence of CPT; 420,000 tested, 15% active; DT40 Tdp1-/- hTDP1 cells, no CPT, ATP luminescence, 48 h; Potency, µM (series often up to 46.2 µM), actives largely listed as inhibitors; note: nearly all actives have a fitted effect of over 55% in size
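Cells were dispensed at 400 per well, compounds added by pin tool, plates incubated ≥48 hr at 37 °C, then CellTiter-Glo added for 30 min at room temperature before luminescence reading. Line: DT40 Tdp1-/- complemented with hTDP1; camptothecin omitted.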
Numbers stand for hits; 0 = inactive; ? = inconclusive; - = no result shown; [ ] = dose if it differs, or a comment. Unless noted, calls come from the whole dose curve; as a rule, active = well fitted curve in the direction sought with a large enough effect; inconclusive = small, poorly fitted or top-dose-only effect, or another doubt; inactive = no such curve, though single readings can be large; an effect the other way counts as inactive or inconclusive.

SMILES	TDP1 inh	DT40 TDP1 CPT	ClpP mod	DT40 TDP1 no CPT
CC[C@H](C)[C@H](NC(=O)[C@H](Cc1ccc(O)cc1)NC(=O)[C@@H](NC(=O)[C@H](CCCN=C(N)N)NC(=O)[C@@H](N)CC(=O)O)C(C)C)C(=O)N[C@@H](Cc1cnc[nH]1)C(=O)N1CCC[C@H]1C(=O)O	0	-	-	-
COc1cc(CC(=O)NCCCc2ccccc2)cc(OC)c1OC	0	?	-	20.6µM
O=C(/C=C/Nc1cccc(C(F)(F)F)c1)c1ccco1	0	0	-	0
Cc1nnc(Sc2cc(NCCO)c([N+](=O)[O-])c3nonc23)s1	0	3.3µM	0	2.3µM
CC(=O)C1=C(O)C(=O)N(Cc2ccccc2)C1c1cccs1 (stereo not drawn)	0	0	0	0
COc1ccccc1NC(=O)CN(Cc1ccco1)C(=O)c1ccc(-n2nc(C)cc2C)cc1	0	?	0	16µM
CC1CCN(C(=O)CSc2c3c(nc4cc(Cl)ccc24)CCCC3)CC1	0	?	0	?
CCCCN(C)S(=O)(=O)c1ccc(C(=O)Nc2sc3c(c2C(=O)OCC)CCN(C(C)C)C3)cc1	0	8.2µM	0	5.8µM
CCOc1ccccc1-c1cc(C(=O)N/N=C/c2ccc3c(c2)OCO3)c2ccccc2n1	0	11.6µM	0	9.2µM
N#Cc1c(N)c(C#N)c(-c2ccc(O)cc2)c2c1CCCC2	0	0	22µM	0
Nc1c(C(=O)NCc2ccc3c(c2)OCO3)c2nc3ccccc3nc2n1CCCN1CCOCC1	0	23µM	?	?
CC(=O)OCC(NC(=O)C(CCCCNC(=O)OCc1ccccc1)NC(=O)OC(C)(C)C)C1OC(n2cc(C)c(=O)[nH]c2=O)C(OC(C)=O)C1OC(C)=O (stereo not drawn)	0	-	-	-
O=C(N/N=C/c1cc([N+](=O)[O-])ccc1Cl)c1cnccn1	0	3.3µM	-	5.8µM
CC(C)(C)c1ccc(C(=O)NNc2ncnc3c2cnn3-c2ccccc2)cc1	0	?	0	?
O=c1cc(-c2ccc(O)cc2)oc2c1ccc1ccccc12	-	0	0	0
COc1cc2c(cc1OC)C(CCc1ccccc1)=NCC2	-	?	-	16µM
O=C(COC(=O)Cc1ccc(S(=O)(=O)N2CCOCC2)s1)Nc1ccccc1Cl	0	?	0	0
CC(=O)N1CCc2c(sc3c2c(=O)n(CCc2ccccc2)c(=O)n3Cc2ccc(F)cc2)C1	0	18.4µM	0	8.2µM
Cc1cc(C)c(C(=O)C(C)OC(=O)c2ccccn2)cc1C (stereo not drawn)	0	0	0	0
CCN1CCN(S(=O)(=O)c2ccc(Cl)c(C(=O)N(C)Cc3ccc(Cl)cc3Cl)c2)CC1	0	?	0	23.1µM
CCOC(=O)c1ccc(-c2ccc3oc(-c4ccsc4)cc(=O)c3c2)cc1F	0	0	0	0
O=C(Cn1cnc2cc([N+](=O)[O-])ccc2c1=O)NCc1ccccc1	0	0	0	0
Cc1c(CN2CCC(CO)(Cc3cccc(C(F)(F)F)c3)CC2)c2ccccc2n1C	0	23µM	0	16µM
CCC(C)NC(=O)Cn1c(-c2cccs2)cc2cc(Cl)ccc21 (stereo not drawn)	0	0	?	0
O=c1ccc(-c2ccc([N+](=O)[O-])cc2)nn1-c1ccccc1	0	0	-	0
SMILES	TDP1 inh	DT40 TDP1 CPT	ClpP mod	DT40 TDP1 no CPT
Cc1ccc(C(=O)OCC(=O)c2ccccc2)cc1	0	0	14.1µM	0
Cc1cccc(C)c1NC(=O)C1C(c2ccc3c(c2)OCO3)=Nc2ccccc2N1C(=O)c1cccc(C(F)(F)F)c1 (stereo not drawn)	-	7.3µM	0	7.3µM
CCN(CC)Cc1cc(O)c(CN(CC)CC)cc1O	7.9µM	6.5µM	0	4.1µM
COc1ccc(-n2c(-c3ccc(Br)cc3)c[n+]3c2CCC3)cc1	0	18.4µM	-	4.61µM
CCN(Cc1nc2ccccc2c(=O)[nH]1)C(=O)c1cccc(NC(=O)c2cccs2)c1	0[0.505 µM]	11.6µM	0	?
Cc1cc2oc(=O)c(CC(=O)NCCCO)c(C)c2c2occ(C(C)(C)C)c12	-	?	0	0
CCOc1ccc(CCNC(=O)CN2C(=O)C(CC)Oc3ccccc32)cc1OCC (stereo not drawn)	0	?	0	?
CCOC(=O)c1ccc(NS(=O)(=O)c2c(C)n[nH]c2C)cc1	0	0	0	0

Bioassay records: PubChem BioAssay, National Center for Advancing Translational Sciences (NCATS)
